# From PubChem BioAssay AID2417 (National Center for Advancing Translational Sciences (NCATS), 2010)
# Screen size: about 140,000 compounds; about 4,300 (3.1%) were called active. Inconclusive results (about 21%) are left out. For the sample, actives were picked, then their nearest neighbours and some compounds at random. Values without a mark were called inactive.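 How the source made its calls: active means readout at or below -70, meaning at least 70% loss of cells showing the perinucleolar compartment, a nuclear body marking cancer cells; inconclusive means readout between -30 and a set limit; inactive means the rest.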
# Assay: High Content Assay for Compounds that inhibit the Assembly of the Perinucleolar Compartment;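 further: plate controls were DMSO wells for no effect and camptothecin positive control wells for full effect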
# Conditions: PC3M PTB-GFP, PNC prevalence imaging, 16 h; at 10 µM; active compounds read low
# Text: High Content Assay for Compounds that inhibit the Assembly of the Perinucleolar Compartment NIH Chemical Genomics Center [NCGC] NIH Molecular Libraries Probe Centers Network [MLPCN] MLPCN Grant: MH082371-01A2 Assay Submitter (PI): Sui Huang, Northwestern University, Feinberg School of Medicine, Cell and Molecular Biology, Chicago, Illinois. The perinucleolar compartment (PNC) is a non-membrane-bound nuclear subdomain that is associated with but structurally distinct from the nucleolus. The PNC is a heritable trait, in which the number of PNCs per cell in daughter cells often mimics that of their mother cells. The PNC is heterogeneous in shape, is stable through interphase, disassembles during mitosis, and reassembles in early G1. The PNC is concentrated with newly synthesized RNA polymerase III (pol III) RNAs (MRP RNA, RNAse P H1 RNA, hY RNAs[hY1, 2, 5], Alu RNA, and SRP [7SL] RNA) and RNA binding proteins (nucleolin, PTB, CUG-BP, KSRP, Raver1, Raver2, and Rod). […] Extensive in vitro studies have shown that the PNC is unique to tumor cells and preferentially forms in tumor cells derived from solid tissues. Examination of cancer cell lines from various origins and malignant capacities has shown that PNC prevalence correlates with the malignancy of tumors and has the potential to be developed as a pan-cancer prognostic marker. […] Although the PNC is associated with a DNA locus and a handful of components have been identified, much remains to be investigated regarding the structure and function of the PNC and its mechanistic link to cancer. We have previously shown that PNC prevalence reduction is a valid strategy to identify compounds that can be used to study the structure and function of the PNC. It is necessary, however, to create a screening platform that is able to test a large number of compounds in an automated fashion. Here we report the development and robustness of an automated whole-cell phenotypic image-based screening assay that is capable of identifying such compounds.
# PNC High Content Imaging Assay Procedure: 1. Cells at a density of 75-90% confluency in T175 flasks were harvested using 7 ml TrypLE Express cell dissociation reagent. After dissociation (5 minutes room temperature incubation) 10 ml of complete media was added to the TrypLE/cell suspension. The liquid was transferred to a 50 ml Conical tube and cells were pelleted at 1000 RPM for 5 min. Supernatant was removed and cells were resuspended to a final density of 150-200 cells/ul in complete media. 2. Cells were plated in 5 ul volume (750-1000 cells/well) into 1536 well Black uclear Aurora Low Base plates and allowed to recover and adhere at 37 C in a humidified 5% CO2 incubator for 4 hours. 3. After 4 hour incubation, compound libraries (23 nl of […] in columns 5-48) were transferred to the plates in duplicate using a 1536 well pintool. Camptothecin positive control (59 uM final) was added to column 2 and 1:3 dilutions of camptothecin was added to column 3. DMSO negative controls were present in columns 1 and 4. 4. After a 16 hour incubation in the 37 C incubator, cells were fixed by the addition of 4 ul of 6% EM grade paraformaldehyde (containing 0.1% triton X 100) directly to the cells. The plates were incubated at room temperature for 20 minutes. The liquid was removed using a 32 channel Kalypsys aspirator and the fixed cells were washed twice with 5 ul PBS followed by a final addition of 5 ul PBS containing 1 ug/ml Hoechst 33342. 5. Fixed plates were sealed and sotred at 4C until imaged. 6. Plates were imaged on an InCell 1000 automated microscope using a 20 x objective, a standard FITC filter set, no camera binning, and an exposure time of ~100-150 msec/well. 7. Data analysis. PNC prevalence was determined using the Multitarget analysis module from InCell Workstation software (V3.5 ) and analysis was run on a quad core workstation using the Incell Developer Toolbox (V1.7). […]
row,SMILES,"activity change (PNC), negative = inhibition"
1,CCOC(=O)C1C(=O)C=C(c2ccc(OC)cc2)CC1c1ccco1 (stereo unspecified),27.1%
2,CCc1ccc(C(=O)OCC(=O)Nc2cccc(S(=O)(=O)NC3=NCCCCC3)c2)cc1,14.5%
3,CCOc1ccc(-c2n[nH]c(=S)n2/N=C/c2cc3c(cc2[N+](=O)[O-])OCO3)cc1,25.2%
4,CCOc1ccc(S(=O)(=O)N(CC(=O)NCC(F)(F)F)Cc2ccco2)cc1,52.1%
5,CC1CN(C(=O)c2ccccc2NS(=O)(=O)c2cccc([N+](=O)[O-])c2)CC(C)O1 (stereo unspecified),25.2%
6,O=C(NC1CCN(C(=S)NCc2ccco2)CC1)c1ccc(F)cc1,-100% (active)
7,O=C1/C(=C\c2cccnc2)CN(Cc2ccccc2)C/C1=C\c1cccnc1,-112% (active)
8,COc1ccccc1N1CCN(C(=O)c2ccc(S(=O)(=O)N3CCCCC3)cc2)CC1,48.1%
9,CCN(CC)CCNC(=O)Cn1cnc2sc(C)c(S(=O)(=O)N3CCOCC3)c2c1=O,-100% (active)
10,CCCOc1ccc(Cn2ccnc2)cc1[N+](=O)[O-],-21.9%
11,CCCCc1nc(NCc2ccccc2)c(C#N)c2c1CCCC2,225%
12,O=C(OCC(=O)c1c[nH]c2ccccc12)c1cccc(O)c1,49.4%
13,CNC(=O)NC(=O)C(OC(=O)c1cccc(S(=O)(=O)N2CCCCC2)c1)c1ccccc1 (stereo unspecified),-3.58%
14,COC(=O)c1ccccc1NS(=O)(=O)c1ccc2[nH]c(=O)[nH]c2c1,-18.2%
15,Cc1nn(Cc2ccc(F)cc2)c(C)c1NC(=O)c1cccnc1Cl,-102% (active)
16,Cc1cnc(C(=O)OCC(=O)Nc2ccc(Cl)cc2Cl)cn1,261%
17,CCCCOc1ccc(C(=O)NN2CCN(C)CC2)cc1,15.4%
18,N/C(=N\OC(=O)CC1CCCCC1)c1ccccc1,-25.3%
19,Cc1ccc(N=C2NC(=O)c3cccc([N+](=O)[O-])c32)cc1,43.8%
20,COc1ccc(C/C(C)=N/NC(=O)c2ccncc2)cc1,36.6%
21,COC(=O)c1cnn2c(C(F)(F)F)cc(-c3ccco3)nc12,48.3%
22,O=C(COC(=O)c1cc([N+](=O)[O-])ccc1NCc1ccccc1)NC1CCCCC1,50.7%
23,Cc1cc(C)nc(N(C#N)CC(=O)Nc2ccccc2)n1,-18.1%
24,Cc1cc(Cl)c(S(=O)(=O)NCC2CCCO2)cc1OCC(N)=O (stereo unspecified),9.99%
25,CCOc1nc(-c2ccc(OC)cc2)ccc1-c1noc(-c2cc(OC)c(OC)c(OC)c2)n1,-17.5%
26,O=C(NC(=O)N1CCOCC1)c1ccccc1,6.63%
